Measured values as given in paper PMC7862700, “An all-to-all approach to the identification of sequence-specific readers for epigenetic DNA modifications on cytosine”.

How the values were obtained:
Experiment in all cases: DAPPL (digital affinity profiling via proximity ligation, sequencing); 10 mM Tris-HCl pH 7.5, 50 mM NaCl, 1 mM DTT, 4% glycerol, room temperature, 30 min; GST-TFs on glutathione beads, 16-mer random dsDNA library, 0.1% formaldehyde crosslink after washing; high values mean tight binding
FEV = target: T1, FEV (Homo sapiens, UniProt Q99581 1-238); details: protein: recombinant; tags: N-terminal GST; dsDNA, one strand shown
T1 sequence: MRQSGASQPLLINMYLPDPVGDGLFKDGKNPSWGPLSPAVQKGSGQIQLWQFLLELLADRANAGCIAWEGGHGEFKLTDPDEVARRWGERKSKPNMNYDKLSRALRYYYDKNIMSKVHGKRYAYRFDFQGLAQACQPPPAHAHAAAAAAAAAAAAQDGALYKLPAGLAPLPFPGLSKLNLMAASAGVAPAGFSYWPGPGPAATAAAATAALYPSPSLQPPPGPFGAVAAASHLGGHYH
Procedure, shortened: (§1)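 In yeast, human transcription factors were expressed with a GST fusion, then pulled down on glutathione beads and given DNA barcodes. Pooled with a tag-only sample, they were exposed to 200 nmole of a 16-mer random double-stranded DNA library (Tris/NaCl/DTT/glycerol buffer, room temperature, 30 min), washed, crosslinked with 0.1% formaldehyde, proximity-ligated using BsaI/T4 ligase for 1 h at 37 °C, PCR-amplified and read on an Illumina NextSeq500. Each hexamer's frequency of reads for a factor, divided by the matching frequency for the tag-only sample, gives the binding signal.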

ETV5 = ETV5 (Homo sapiens, UniProt P41161 1-510); details: protein: recombinant; tags: N-terminal GST; dsDNA, one strand shown
Chain of ETV5 (P41161 whole entry): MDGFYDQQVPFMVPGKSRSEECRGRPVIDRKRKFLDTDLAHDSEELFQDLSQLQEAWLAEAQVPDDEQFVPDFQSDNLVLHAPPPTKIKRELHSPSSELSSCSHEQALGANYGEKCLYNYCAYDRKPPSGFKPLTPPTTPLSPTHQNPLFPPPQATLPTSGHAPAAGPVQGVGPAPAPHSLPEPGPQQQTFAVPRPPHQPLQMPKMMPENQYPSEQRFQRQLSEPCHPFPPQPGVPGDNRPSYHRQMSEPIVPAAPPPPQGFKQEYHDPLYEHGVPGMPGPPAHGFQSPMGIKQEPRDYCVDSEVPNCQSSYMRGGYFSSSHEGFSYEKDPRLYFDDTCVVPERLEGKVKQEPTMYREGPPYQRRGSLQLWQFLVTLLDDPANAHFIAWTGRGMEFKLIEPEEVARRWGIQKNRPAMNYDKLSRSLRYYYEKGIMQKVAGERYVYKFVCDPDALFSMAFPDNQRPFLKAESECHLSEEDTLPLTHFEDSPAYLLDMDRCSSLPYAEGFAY
Procedure, shortened: as §1

HSF1 = HSF1 (Homo sapiens, UniProt Q00613 1-529); details: protein: recombinant; tags: N-terminal GST; chain copies: 3; dsDNA, one strand shown
Chain of HSF1 (Q00613 whole entry): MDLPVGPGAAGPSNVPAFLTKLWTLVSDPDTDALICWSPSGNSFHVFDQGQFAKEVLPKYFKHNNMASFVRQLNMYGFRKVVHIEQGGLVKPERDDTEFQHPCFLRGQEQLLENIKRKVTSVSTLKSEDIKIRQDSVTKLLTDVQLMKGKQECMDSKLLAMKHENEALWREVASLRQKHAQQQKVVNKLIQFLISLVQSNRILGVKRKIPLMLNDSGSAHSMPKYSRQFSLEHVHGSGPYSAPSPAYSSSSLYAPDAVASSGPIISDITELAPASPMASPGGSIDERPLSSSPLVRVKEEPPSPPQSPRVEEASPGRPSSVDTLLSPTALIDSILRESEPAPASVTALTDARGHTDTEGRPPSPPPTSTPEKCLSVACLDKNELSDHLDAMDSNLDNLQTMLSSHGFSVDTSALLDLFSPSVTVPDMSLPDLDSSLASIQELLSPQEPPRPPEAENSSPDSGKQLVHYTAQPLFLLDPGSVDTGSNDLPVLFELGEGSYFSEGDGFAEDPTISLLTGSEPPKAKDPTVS
Procedure, shortened: as §1

SPIC = target: T2, SPIC (Homo sapiens, UniProt Q8N5J4 1-248); details: protein: recombinant; tags: N-terminal GST; dsDNA, one strand shown
T2 sequence: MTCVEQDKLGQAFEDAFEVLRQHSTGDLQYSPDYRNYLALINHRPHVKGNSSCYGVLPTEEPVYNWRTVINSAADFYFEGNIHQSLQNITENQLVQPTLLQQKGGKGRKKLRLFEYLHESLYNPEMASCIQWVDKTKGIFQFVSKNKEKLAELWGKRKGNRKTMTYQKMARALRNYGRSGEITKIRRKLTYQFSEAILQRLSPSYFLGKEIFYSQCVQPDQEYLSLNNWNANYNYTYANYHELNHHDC
Procedure, shortened: as §1

ELF4 = ELF4 (Homo sapiens, UniProt Q99607 1-663); details: protein: recombinant; tags: N-terminal GST; dsDNA, one strand shown
Chain of ELF4 (Q99607 whole entry): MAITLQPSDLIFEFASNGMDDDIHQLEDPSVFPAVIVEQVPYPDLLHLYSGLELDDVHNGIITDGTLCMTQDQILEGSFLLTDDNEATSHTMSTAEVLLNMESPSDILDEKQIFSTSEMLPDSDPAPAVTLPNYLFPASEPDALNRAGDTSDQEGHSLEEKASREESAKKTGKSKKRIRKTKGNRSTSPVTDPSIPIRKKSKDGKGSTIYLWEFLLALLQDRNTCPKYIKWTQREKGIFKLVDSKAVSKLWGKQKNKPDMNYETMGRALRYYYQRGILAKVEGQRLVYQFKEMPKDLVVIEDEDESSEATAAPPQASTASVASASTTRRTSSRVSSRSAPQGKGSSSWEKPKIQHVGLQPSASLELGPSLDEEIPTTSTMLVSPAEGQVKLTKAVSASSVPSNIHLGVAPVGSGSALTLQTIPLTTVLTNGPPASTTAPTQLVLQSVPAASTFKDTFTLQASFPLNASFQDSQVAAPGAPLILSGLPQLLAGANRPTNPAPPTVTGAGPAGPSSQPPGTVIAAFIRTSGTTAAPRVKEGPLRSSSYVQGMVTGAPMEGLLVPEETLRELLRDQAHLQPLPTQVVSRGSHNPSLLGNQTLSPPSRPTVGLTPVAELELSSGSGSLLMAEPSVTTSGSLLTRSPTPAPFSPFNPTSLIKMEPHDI
Procedure, shortened: as §1

ELK4 = target: T3, ELK4 (Homo sapiens, UniProt P28324-2 1-405); details: protein: recombinant; tags: N-terminal GST; dsDNA, one strand shown
T3 sequence: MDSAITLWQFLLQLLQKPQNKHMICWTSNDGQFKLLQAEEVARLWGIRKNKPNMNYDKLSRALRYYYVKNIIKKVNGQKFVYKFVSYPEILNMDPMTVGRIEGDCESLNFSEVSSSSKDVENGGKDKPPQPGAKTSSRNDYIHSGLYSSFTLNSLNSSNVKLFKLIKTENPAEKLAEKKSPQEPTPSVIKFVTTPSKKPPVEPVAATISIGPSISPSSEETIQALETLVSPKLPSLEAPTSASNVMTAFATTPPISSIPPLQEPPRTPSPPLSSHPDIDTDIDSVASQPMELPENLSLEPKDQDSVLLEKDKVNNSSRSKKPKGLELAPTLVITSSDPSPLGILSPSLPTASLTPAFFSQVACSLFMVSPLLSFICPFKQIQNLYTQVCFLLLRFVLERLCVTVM
Procedure, shortened: as §1

ETV2 = target: T4, ETV2 (Homo sapiens, UniProt O00321 1-342); details: protein: recombinant; tags: N-terminal GST; dsDNA, one strand shown
T4 sequence: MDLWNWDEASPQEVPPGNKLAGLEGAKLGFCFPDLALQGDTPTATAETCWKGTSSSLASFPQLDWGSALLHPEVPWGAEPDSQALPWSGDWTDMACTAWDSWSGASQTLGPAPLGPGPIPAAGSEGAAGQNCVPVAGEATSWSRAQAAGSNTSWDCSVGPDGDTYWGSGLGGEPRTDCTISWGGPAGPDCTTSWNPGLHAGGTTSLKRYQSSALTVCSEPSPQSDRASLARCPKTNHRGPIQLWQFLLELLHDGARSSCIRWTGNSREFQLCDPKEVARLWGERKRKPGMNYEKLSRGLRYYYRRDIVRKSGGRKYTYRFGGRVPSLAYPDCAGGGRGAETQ
Procedure, shortened: as §1

ELF3 = target: T5, ELF3 (Homo sapiens, UniProt P78545 1-371); details: protein: recombinant; tags: N-terminal GST; dsDNA, one strand shown
T5 sequence: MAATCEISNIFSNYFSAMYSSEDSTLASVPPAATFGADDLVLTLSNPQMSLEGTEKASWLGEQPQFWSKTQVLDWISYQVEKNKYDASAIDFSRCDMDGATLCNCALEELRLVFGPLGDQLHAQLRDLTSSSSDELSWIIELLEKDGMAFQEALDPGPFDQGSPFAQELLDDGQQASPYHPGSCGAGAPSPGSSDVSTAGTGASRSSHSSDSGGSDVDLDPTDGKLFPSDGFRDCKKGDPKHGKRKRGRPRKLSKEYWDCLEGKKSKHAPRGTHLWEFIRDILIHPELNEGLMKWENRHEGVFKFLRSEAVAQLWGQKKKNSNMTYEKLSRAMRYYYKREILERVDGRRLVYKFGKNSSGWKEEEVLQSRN
Procedure, shortened: as §1

CRX = CRX (Homo sapiens, UniProt O43186 1-299); details: protein: recombinant; tags: N-terminal GST; dsDNA, one strand shown
Chain of CRX (O43186 whole entry): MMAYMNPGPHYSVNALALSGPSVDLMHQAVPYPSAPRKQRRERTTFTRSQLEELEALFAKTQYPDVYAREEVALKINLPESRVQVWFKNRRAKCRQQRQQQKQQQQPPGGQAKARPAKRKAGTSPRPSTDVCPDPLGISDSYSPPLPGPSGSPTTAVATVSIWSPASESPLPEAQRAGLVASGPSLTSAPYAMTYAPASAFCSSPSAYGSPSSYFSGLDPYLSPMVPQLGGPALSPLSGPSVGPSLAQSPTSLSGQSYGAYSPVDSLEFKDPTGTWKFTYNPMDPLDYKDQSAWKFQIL
Procedure, shortened: as §1

ETV1 = ETV1 (Homo sapiens, UniProt P50549 1-477); details: protein: recombinant; tags: N-terminal GST; dsDNA, one strand shown
Chain of ETV1 (P50549 whole entry): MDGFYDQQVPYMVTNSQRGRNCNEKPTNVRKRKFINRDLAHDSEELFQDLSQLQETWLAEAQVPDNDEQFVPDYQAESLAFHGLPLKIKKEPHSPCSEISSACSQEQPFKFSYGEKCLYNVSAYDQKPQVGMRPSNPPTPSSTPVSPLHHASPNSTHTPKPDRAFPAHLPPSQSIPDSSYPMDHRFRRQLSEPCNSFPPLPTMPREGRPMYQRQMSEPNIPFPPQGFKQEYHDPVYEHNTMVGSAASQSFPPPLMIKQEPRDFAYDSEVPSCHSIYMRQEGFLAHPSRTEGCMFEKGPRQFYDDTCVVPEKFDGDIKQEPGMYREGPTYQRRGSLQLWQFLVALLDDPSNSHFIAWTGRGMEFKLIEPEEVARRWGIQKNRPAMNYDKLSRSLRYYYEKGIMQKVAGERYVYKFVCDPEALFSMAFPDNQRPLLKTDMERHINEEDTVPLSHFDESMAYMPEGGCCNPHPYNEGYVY
Procedure, shortened: as §1

ERF = target: T6, ERF (Homo sapiens, UniProt P50548 1-548); details: protein: recombinant; tags: N-terminal GST; dsDNA, one strand shown
T6 sequence: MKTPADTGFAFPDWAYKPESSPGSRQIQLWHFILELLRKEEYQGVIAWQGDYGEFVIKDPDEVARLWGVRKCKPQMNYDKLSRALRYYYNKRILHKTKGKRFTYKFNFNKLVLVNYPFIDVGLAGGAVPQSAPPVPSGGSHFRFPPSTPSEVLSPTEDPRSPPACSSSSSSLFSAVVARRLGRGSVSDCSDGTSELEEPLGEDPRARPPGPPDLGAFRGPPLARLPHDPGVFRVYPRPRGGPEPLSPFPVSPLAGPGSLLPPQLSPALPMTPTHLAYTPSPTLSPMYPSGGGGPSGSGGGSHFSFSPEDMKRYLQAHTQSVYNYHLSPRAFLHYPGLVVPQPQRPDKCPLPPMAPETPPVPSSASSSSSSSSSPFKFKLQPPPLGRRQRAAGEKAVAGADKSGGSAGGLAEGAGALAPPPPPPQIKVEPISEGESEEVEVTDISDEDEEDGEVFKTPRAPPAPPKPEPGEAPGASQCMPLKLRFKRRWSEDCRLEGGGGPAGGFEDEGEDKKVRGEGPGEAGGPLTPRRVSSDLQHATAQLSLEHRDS
Procedure, shortened: as §1

ETV3L = target: T7, ETV3L (Homo sapiens, UniProt Q6ZN32 1-361); details: protein: recombinant; tags: N-terminal GST; dsDNA, one strand shown
T7 sequence: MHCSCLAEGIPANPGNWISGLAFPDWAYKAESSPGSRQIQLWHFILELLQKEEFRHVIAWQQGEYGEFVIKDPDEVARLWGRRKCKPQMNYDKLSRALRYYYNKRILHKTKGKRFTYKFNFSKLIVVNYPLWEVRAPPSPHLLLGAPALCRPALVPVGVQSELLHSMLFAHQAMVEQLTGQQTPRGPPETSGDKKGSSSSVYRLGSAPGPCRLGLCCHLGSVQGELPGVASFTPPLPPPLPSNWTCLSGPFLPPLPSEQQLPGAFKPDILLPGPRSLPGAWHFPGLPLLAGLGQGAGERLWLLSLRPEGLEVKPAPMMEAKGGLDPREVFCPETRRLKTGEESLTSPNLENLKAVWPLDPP
Procedure, shortened: as §1

ETS2 = target: T8, ETS2 (Homo sapiens, UniProt P15036 1-469); details: protein: recombinant; tags: N-terminal GST; dsDNA, one strand shown
T8 sequence: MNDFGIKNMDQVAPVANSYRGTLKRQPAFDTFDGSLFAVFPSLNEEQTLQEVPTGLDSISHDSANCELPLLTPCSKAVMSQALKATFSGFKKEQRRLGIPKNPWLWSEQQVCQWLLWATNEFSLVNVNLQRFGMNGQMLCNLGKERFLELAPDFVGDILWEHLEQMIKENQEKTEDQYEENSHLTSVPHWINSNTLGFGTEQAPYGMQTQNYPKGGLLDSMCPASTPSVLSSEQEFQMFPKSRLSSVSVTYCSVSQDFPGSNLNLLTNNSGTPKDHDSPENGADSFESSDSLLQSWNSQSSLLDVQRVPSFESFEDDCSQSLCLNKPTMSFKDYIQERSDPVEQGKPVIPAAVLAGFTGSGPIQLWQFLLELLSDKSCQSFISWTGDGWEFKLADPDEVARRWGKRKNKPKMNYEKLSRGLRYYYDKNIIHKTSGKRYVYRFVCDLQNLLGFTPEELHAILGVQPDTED
Procedure, shortened: as §1

SPDEF = target: T9, SPDEF (Homo sapiens, UniProt O95238 1-335); details: protein: recombinant; tags: N-terminal GST; dsDNA, one strand shown
T9 sequence: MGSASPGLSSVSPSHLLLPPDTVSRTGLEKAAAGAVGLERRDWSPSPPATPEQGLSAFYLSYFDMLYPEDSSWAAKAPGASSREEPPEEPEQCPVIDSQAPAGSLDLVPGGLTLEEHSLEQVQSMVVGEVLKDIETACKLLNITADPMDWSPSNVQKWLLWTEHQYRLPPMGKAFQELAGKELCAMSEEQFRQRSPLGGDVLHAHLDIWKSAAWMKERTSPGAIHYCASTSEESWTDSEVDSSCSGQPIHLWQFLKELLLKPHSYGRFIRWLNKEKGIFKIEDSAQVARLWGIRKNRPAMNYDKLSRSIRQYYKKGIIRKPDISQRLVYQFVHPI
Procedure, shortened: as §1

ETV7 = target: T10, ETV7 (Homo sapiens, UniProt Q9Y603 1-341); details: protein: recombinant; tags: N-terminal GST; dsDNA, one strand shown
T10 sequence: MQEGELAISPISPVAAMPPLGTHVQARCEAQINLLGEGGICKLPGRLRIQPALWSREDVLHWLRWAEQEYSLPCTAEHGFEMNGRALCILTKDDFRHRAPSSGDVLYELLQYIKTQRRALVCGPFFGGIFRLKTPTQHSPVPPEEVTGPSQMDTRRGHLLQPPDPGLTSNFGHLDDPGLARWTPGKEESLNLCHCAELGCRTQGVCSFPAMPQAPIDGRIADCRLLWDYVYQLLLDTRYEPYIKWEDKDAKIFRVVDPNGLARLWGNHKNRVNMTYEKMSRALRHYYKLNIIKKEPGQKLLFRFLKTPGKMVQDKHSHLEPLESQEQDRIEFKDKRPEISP
Procedure, shortened: as §1

ELF5 = target: T11, ELF5 (Homo sapiens, UniProt Q9UKW6-2 1-255); details: protein: recombinant; tags: N-terminal GST; dsDNA, one strand shown
T11 sequence: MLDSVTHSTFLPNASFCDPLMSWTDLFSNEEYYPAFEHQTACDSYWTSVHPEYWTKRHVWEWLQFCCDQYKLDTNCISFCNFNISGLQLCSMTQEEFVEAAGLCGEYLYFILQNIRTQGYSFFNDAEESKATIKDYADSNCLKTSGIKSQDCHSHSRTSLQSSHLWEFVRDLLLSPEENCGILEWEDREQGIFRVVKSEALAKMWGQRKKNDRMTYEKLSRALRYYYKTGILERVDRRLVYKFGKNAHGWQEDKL
Procedure, shortened: as §1

ETV3 = target: T12, ETV3 (Homo sapiens, UniProt P41162-2 1-143); details: protein: recombinant; tags: N-terminal GST; dsDNA, one strand shown
T12 sequence: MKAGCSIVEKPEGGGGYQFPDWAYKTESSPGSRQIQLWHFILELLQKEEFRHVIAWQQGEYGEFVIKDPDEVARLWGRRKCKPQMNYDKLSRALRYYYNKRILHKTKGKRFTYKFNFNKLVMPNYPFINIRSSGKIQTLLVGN
Procedure, shortened: as §1

ETV6 = ETV6 (Homo sapiens, UniProt P41212 1-452); details: protein: recombinant; tags: N-terminal GST; dsDNA, one strand shown
Chain of ETV6 (P41212 whole entry): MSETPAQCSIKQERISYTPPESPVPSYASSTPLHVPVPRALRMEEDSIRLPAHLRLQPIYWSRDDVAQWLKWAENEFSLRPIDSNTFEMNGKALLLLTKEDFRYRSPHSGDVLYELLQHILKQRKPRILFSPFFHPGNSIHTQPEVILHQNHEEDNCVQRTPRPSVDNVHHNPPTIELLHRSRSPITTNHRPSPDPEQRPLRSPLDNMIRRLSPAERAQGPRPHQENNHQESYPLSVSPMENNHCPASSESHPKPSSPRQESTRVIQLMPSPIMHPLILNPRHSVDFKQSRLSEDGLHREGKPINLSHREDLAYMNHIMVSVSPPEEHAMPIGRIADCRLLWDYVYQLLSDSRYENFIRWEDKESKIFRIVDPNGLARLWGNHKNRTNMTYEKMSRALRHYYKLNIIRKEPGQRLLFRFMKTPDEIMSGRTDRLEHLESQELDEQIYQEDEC
Procedure, shortened: as §1

In the case of TTCTAA, the binding signal (FEV) is reported as 1.18 fold enrichment (6-mer frequency, TF over GST control), the binding signal (ETV5) is reported as 1.22 fold enrichment (6-mer frequency, TF over GST control) and the binding signal (HSF1) is reported as 1.83 fold enrichment (6-mer frequency, TF over GST control). The binding signal (SPIC) was 1.13 fold enrichment (6-mer frequency, TF over GST control), the binding signal (ELF4) was 1.23 fold enrichment (6-mer frequency, TF over GST control) and the binding signal (ELK4) was 1.22 fold enrichment (6-mer frequency, TF over GST control). The binding signal (ETV2) was 1.26 fold enrichment (6-mer frequency, TF over GST control), the binding signal (ELF3) was 1.04 fold enrichment (6-mer frequency, TF over GST control) and the binding signal (CRX) was 1.84 fold enrichment (6-mer frequency, TF over GST control). The binding signal (ETV1) was 1.21 fold enrichment (6-mer frequency, TF over GST control), the binding signal (ERF) was 1.23 fold enrichment (6-mer frequency, TF over GST control) and the binding signal (ETV3L) was 1.16 fold enrichment (6-mer frequency, TF over GST control). The binding signal (ETS2) was 1.26 fold enrichment (6-mer frequency, TF over GST control), the binding signal (SPDEF) was 1.22 fold enrichment (6-mer frequency, TF over GST control) and the binding signal (ETV7) was 1.23 fold enrichment (6-mer frequency, TF over GST control). The binding signal (ELF5) was 1.17 fold enrichment (6-mer frequency, TF over GST control), the binding signal (ETV3) was 1.19 fold enrichment (6-mer frequency, TF over GST control) and the binding signal (ETV6) was 1.24 fold enrichment (6-mer frequency, TF over GST control).
